# Assay outcomes: PubChem, National Center for Advancing Translational Sciences (NCATS)
# Sfp PPTase inh: blocks B. subtilis Sfp PPTase activity; AID 1490; Biochemical Sfp PPTase activity, qHTS; Potency, µM, for inactives: largest response in the series, negative = inhibition, most hits filed as inhibitors; 3.5% of 310,000 active; Q9F4F7;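 note: the enzyme is Sfp with the accession as filed and its product quenches rhodamine fluorescence; 0% = enzyme reaction without inhibitor and -100% = no enzyme wells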
#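 Compounds were incubated with enzyme (final 15 nM) for 15 min at room temperature before substrate addition started the reaction. Fluorescence at 525 nm excitation, 598 nm emission was recorded immediately and after 30 minutes.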
# Tau fluor cs: counter-screen for tau fibril formation inhibitors; tau K18 P301L Alexa594 fluorescence, heparin fibrillization; Potency, µM (highest dose often 57.7 µM), for the others: at the top dose activity change, negative = decrease; 0.93% of 280,000 active; AID 1463; note: nearly all actives have a fitted effect of over 55% in size
#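 Human tau K18 P301L (15 uM unlabeled, 0.24 uM Alexa 594-labeled) in 100 mM sodium acetate pH 7 with 20 uM heparin, 6 hr at 37 C. ThT 30 uM added, 1 hr ambient; Alexa 594 FP and total fluorescence read at 555/632 nm.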
# PLK1 PBD block: inhibitors of human PLK1 polo-box domain binding; P53350; Plk1 PBD binding of FITC phosphopeptide, fluorescence polarization; Potency, µM, for the others: max response, negative = inhibition, usual class: inhibitors; 2.8% of 360,000 active; AID 720504; note: series mostly up to about 57 µM; nearly all actives have a fitted effect of over 65% in size
# VDR inhibitor: inhibitors of human vitamin D receptor. VDR-SRC2-3 peptide fluorescence polarization, 2 h. Potency, µM, inactives show max response, negative = inhibition, usual class: inhibitors. 0.93% of 400,000 active. AID 504847
#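 VDR–SRC2-3 interaction, FP format. Cmpds 23 nl via pintool, brief spin, 2 h ambient incubation.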
# Tau fibril FP: inhibitors of human tau fibril formation | 0.39% of 280,000 active | Potency, µM (titrated, usually from 57.7 µM), inactives show at the highest dose activity, negative = inhibition, most hits filed as inhibitors | K18 P301L tau heparin fibrillization, Alexa594 FP, 6 h; note: nearly all actives have a fitted effect of over 55% in size
# Target sequence (P10636 561-689 P618L limits assumed): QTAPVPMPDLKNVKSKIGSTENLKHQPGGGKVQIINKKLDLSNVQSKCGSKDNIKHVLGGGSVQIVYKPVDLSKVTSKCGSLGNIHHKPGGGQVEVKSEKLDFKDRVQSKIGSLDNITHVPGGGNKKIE
#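 Read-out: fluorescence polarization of Alexa 594-labeled tau (0.24 uM), 555 nm excitation, 632 nm emission. Mixtures held 15 uM unlabeled K18 P301L, compound and 20 uM heparin, pH 7 acetate buffer, incubated 6 hr at 37 C.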
# Tau ThT inhib: inhibitors of human tau fibril formation, thioflavin T binding; P10636; recombinant tau K18 P301L (four-repeat tau fragment), heparin-induced fibrillization, ThT fluorescence; Potency, µM (top dose mostly 57.4 µM), inactives show top-dose activity, negative = inhibition, usual class: inhibitors; 2.1% of 270,000 active; note: nearly all actives have a fitted effect of over 55% in size
#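 Recombinant human tau K18 fragment […] carrying P301L, 15 uM unlabeled plus 0.24 uM Alexa 594-labeled, was fibrillized with 20 uM heparin in 100 mM sodium acetate pH 7 for 6 hr at 37 C; 30 uM ThT fluorescence read after 1 hr.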
# An asterisk follows results filed as active; u = inconclusive; x = no result given. Hits are enriched below; roughly 6% of the tested compounds scored in any of these assays. Calls come from the whole dose curve; as a rule, active = well fitted curve in the direction sought with a large enough effect; inconclusive = small, poorly fitted or top-dose-only effect, or another doubt; inactive = no such curve, though single readings can be large; an effect the other way counts as inactive or inconclusive. Unless noted, % is set by controls: 0 for no effect and ±100 for the full control effect; potency is the fitted concentration of half-maximal effect.
SMILES,Sfp PPTase inh,Tau fluor cs,PLK1 PBD block,VDR inhibitor,Tau fibril FP,Tau ThT inhib
O=C(c1cc2ccccc2oc1=O)N(Cc1cccs1)Cc1cccs1,5.9%,-14.1%,15µM*,u,-9.4%,-15.7%
CCOc1ccc(OCC(=O)NCCS(=O)(=O)N2CCN(c3ccccc3F)CC2)cc1,x,-4.7%,x,9.9%,-3.4%,-2.3%
COC(=O)N/N=C/c1cn(CCOc2ccccc2OC)c2ccccc12,5.3%,x,-6.7%,3.1%,x,x
CC(=O)C(C(C)=O)C(NC(=O)c1cccnc1)(C(F)(F)F)C(F)(F)F,8.0%,6.0%,2.67µM*,u,-1.1%,-3.5%
CCOC(=O)c1oc2nc(C)c3c(c2c1N)CC(C)(C)OC3,-1.6%,3.7%,11.9µM*,u,0.5%,5.3%
CC(NC(=O)c1ccc(N2Cc3ccccc3Oc3ncccc32)s1)c1ccccc1 (stereo not drawn),x,-23.1%,x,5.1%,-3.0%,u
COc1ccc(-c2nc3ccc(NS(=O)(=O)c4ccccc4)cc3o2)cc1,x,u,x,-9.4%,u,u
